# Among all 580,000 compounds or so, about 6,100 (1.1%) were called active. Where a call stands in place of a potency, no number is given. Not shown: some 15% with an inconclusive outcome. Calls follow the shape of the dose curve; as a rule, active = well fitted inhibition curve with a large enough effect; inconclusive = small, poorly fitted or top-dose-only effect, or another doubt; inactive = no such curve, though single readings can be large or run the other way. The full list was thinned out, with actives kept by preference.
# Target: Polyunsaturated fatty acid lipoxygenase ALOX12 (Homo sapiens) (UniProt P18054)
# Sequence (P18054 whole entry, looked up): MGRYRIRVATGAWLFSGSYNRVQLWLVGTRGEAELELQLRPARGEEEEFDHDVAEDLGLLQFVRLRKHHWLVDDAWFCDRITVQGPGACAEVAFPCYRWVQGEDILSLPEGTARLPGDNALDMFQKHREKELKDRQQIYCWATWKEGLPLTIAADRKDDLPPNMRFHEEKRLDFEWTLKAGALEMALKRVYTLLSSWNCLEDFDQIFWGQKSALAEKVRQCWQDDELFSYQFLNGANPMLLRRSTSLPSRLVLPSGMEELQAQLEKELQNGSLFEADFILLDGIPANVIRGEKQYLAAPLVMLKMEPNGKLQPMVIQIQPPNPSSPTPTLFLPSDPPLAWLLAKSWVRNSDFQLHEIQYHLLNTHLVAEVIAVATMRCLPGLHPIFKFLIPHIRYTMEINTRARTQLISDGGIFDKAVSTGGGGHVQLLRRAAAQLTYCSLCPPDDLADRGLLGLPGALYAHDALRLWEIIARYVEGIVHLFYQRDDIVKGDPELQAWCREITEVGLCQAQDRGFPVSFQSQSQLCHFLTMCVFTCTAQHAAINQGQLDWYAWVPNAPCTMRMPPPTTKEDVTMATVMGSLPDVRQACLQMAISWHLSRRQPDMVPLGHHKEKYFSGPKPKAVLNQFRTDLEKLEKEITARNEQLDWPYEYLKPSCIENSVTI
# Assay: Primary qHTS assay for inhibitors of human arachidonate 12S-lipoxygenase (ALOX12): Round 2
# Conditions: purified 12hLO, xylenol orange hydroperoxide absorbance; series mostly up to 108 µM
# Source text: Assay Provider: Theodore R. Holman Ph.D. University of California, Santa Cruz, California Human lipoxygenase 12hLO is a member of the closely related lipoxygenase family of enzymes which catalyze the site-specific oxidation of arachidonic acid to various hormone precursor molecules and as such is a candidate for drug development in a variety of disease areas, such as cancer and inflammation. Inhibition of 12hLO activity was screened by utilizing arachidonic acid as a substrate. The extent of hydroperoxide product formation was measured by a secondary chromogenic reaction in which xylenol orange (XO, Sigma-Aldrich, cat. number 39,818-7) reacts with the ferric ions produced from the reaction between the hydroperoxide and ferrous ions. The Fe (III)-XO complex is characterized with red-shifted absorbance at 560 nm. A purified preparation of human 12hLO was supplied by Dr. Holman laboratory, University of California, Santa Cruz.
# PROTOCOL TABLE SEQUENCE No. (e.g., 1, 2, 3, etc.); […] (e.g., Cells, Incubation, Reagent, etc.); VALUE; DESCRIPTION 1; Enzyme; 3 uL; 150 nM 12hLO enzyme solution dispensed in 1536-well Greiner black, clear bottom plates. 2; Compound; 23 nL; compounds and controls were added. 3; Incubate; 15 min; room temperature. 4; Substrate; 1 uL; 40 uM arachidonic acid (final concentration). 5; Incubate; 30 min; room temperature. 6; Reagent; 4 uL; Fe-XO solution was added to each well. 7; Incubation; 30 min; room temperature 8; Detector; absorbance; Read 1 at 405 nm absorbance using ViewLux (Perkin-Elmer) CCD imager. 9; Detector; absorbance; Read 2 at 573 nm absorbance using ViewLux (Perkin-Elmer) CCD imager. NOTES (numbers refer to sequence above) 1; 150 nM 12hLO (final concentration) in buffer solution (25 mM Hepes, 0.01% Triton X-100, pH 7.0) was dispensed in columns 1, 2, 5-48. Column 1 is neutral (100% activity). Buffer only was dispensed in columns 3 and 4 as no enzyme negative controls. The plates were covered with metal lids with gas-exchange holes. 2; Compounds were pin transferred via a Kalypsys Pin Tool (Wako USA) in column 5-48. Control compound was transferred in column 2, titration of nordihydroguaiaretic acid (NDGA, Sigma-Aldrich, N5023) with top concentration of 20 mM in DMSO then 1:3 dilution in duplicate. Dilution factor of 23 nL into 4 uL final assay volume. 3; Covered assay plates were incubated for 15 min at room temperature. 4; Substrate was added to start the reaction; 40 uM arachidonic acid (Sigma-Aldrich, St. Louis, MO) was dispensed throughout the plate. 6; Chromogenic detection reagent solution (divalent iron/xylenol orange, Fe-XO) was added to each well: 200 uM xylenol orange, 300 uM ferrous ammonium sulfate prepared freshly in 50 mM sulfuric acid. 8, 9; Two absorbance readouts were obtained at 405 nm and at 573 nm using a ViewLux high-throughput CCD plate imager (Perkin-Elmer). The 573 to 405 (Read 2 / Read 1) absorbance ratio was used to compute reaction progress.
# Potency is read from the fitted curve at half-maximal effect.
Compound,Potency,"activity change, negative = inhibition"
Cc1noc(C)c1CC(=O)N1[C@H]2CC[C@@H]1c1cnc(-c3ccccc3)nc1C2,inactive,–
O=C(Cc1ccccc1)N1[C@H]2CC[C@@H]1c1cnc(-c3ccc(F)cc3)nc1C2,inactive,–
Cc1cc(N2CCNC[C@@H]2C)ccc1N1CC[C@H](O)C1,44.7 µM (active),–
COc1cccc(N2C(=O)NC(=O)/C(=C\c3ccc([N+](=O)[O-])s3)C2=O)c1,44.7 µM (active),–
OC(CNC1CCCCC1)c1ccccc1 (stereo not given),inactive,–
COc1cc2c(cc1OC1CCCC1)NC(=O)C21CCN(c2nccs2)CC1,inactive,–
CCC(=O)c1ccc(OCC(=O)N2CCN(CC(=O)Nc3ccc(C)cc3)CC2)cc1,inactive,–
C=CCN(C)C[C@H]1CN2CC[C@H]1C[C@@H]2CNC(=O)Nc1cccc(SC)c1,inactive,–
Cc1ncoc1C(=O)NCC1=C(c2cccc3ccccc23)C[C@@H]2CC[C@H]1N2Cc1ccco1,inactive,–
N#Cc1cccc(NC(=O)NC[C@H]2C[C@@H]3CCN2C[C@@H]3CN2CCN(c3ncccn3)CC2)c1,inactive,–
C=CCN(CC=C)C(=O)Nc1ccc(OCC)cc1,inactive,–
CC(CNc1ccc([N+](=O)[O-])c2cnccc12)c1ccccc1 (stereo not given),inactive,–
COc1cc2c(cc1-c1ccncc1)NC(=O)C21CCN(C(C)=O)CC1,inactive,–
O=C(NCc1ccccc1)[C@H]1CN2CCC1C[C@@H]2Cn1cc(-c2ccc(F)cc2)nn1 (stereo not given in full),inactive,–
O=C1NC(=O)N(c2ccccc2)C(=O)/C1=C/c1ccc([N+](=O)[O-])s1,39.8 µM (active),–
O=[S+]1([O-])NC2(CCN(CC3CCOCC3)C2)COc2ccncc21 (stereo not given),–,3.45% [at 6.33 µM] (inactive)
c1cncc(CNCCc2c[nH]c3ccccc23)c1,inactive,–
COc1cc2c(cc1OCc1ccccc1)NC(=O)C21CCN(CCC(C)C)CC1,inactive,–
CCC(=O)CC(c1ccc([N+](=O)[O-])cc1)c1c(O)c2ccccc2oc1=O (stereo not given),inactive,–
ClCc1cccnc1,11.2 µM (active),–
COc1ccc(N2C(=O)/C(=C/c3ccco3)C(=O)NC2=S)cc1,8.91 µM (active),–
COC(=O)[C@@H]1[C@@H](CO)[C@@H]2Cn3c(ccc(Br)c3=O)[C@H]1N2C(=O)c1cnccn1,inactive,–
COc1ccc(CC(=O)N2CCN(CC(=O)NC(N)=O)CC2)cc1,inactive,–
Cc1ncc2c(n1)C[C@@H]1CC[C@H]2N1S(=O)(=O)c1ccc(F)cc1,inactive,–

Compound,Potency,"activity change, negative = inhibition"
Cc1ccc(C(c2c(O)c3ccccc3oc2=O)c2c(O)c3ccccc3oc2=O)cc1,12.6 µM (active),–
COc1ccc(/C=C\[N+](=O)[O-])c(OC)c1,inactive,–
Cn1nc(-c2cccs2)cc1[C@H]1CN2CC[C@H]1C[C@@H]2CNC(=O)Nc1ccccc1,inactive,–
Cc1cc(C)cc(CN2CCC3(CCNCC3)C2)c1,inactive,–
COc1cc2c(cc1Oc1cccc(N(C)C)c1)NC(=O)C21CCN(c2cnccn2)CC1,inactive,–
O=c1c2ccccc2nc(/C=C/c2ccc(F)cc2)n1-c1ccccc1O,inactive,–
Cn1nc(-c2ccc(F)cc2)cc1[C@H]1CN2CC[C@H]1C[C@@H]2CNCc1ccccn1,inactive,–
O=C(c1ccc2c(c1)CCO2)N1C[C@@H](c2ccc(F)cc2)[C@@H]2[C@H]1C1CCN2CC1,inactive,–
O=c1c2ccccc2nc(/C=C/c2ccco2)n1-c1ccccc1O,35.5 µM (active),–
CN(Cc1ccccc1)C[C@H]1CN2CC[C@H]1C[C@@H]2CNC(=O)Nc1ccsc1,inactive,–
CC(C)C(=O)N1CCC2(CC1)NCc1ccccc1-n1ccnc12,inactive,–
O=c1oc2ccccc2c(O)c1C(c1ccccc1O)c1c(O)c2ccccc2oc1=O,inactive,–
C=C(C)C1(CCCC)C(=O)NC(=S)NC1=O,44.7 µM (active),–
O=C(Nc1ccccc1)[C@H]1CN2CCC1C[C@@H]2Cn1cc(CO)nn1 (stereo not given in full),inactive,–
COc1ccc(-c2cc3c(cc2OC)C2(CCN(C(C)=O)CC2)C(=O)N3)cc1OC,inactive,–
CCC(CC)c1cc([C@H]2CN3CC[C@H]2C[C@@H]3CNS(=O)(=O)Cc2ccccc2)nc(-c2ccncc2)n1,inactive,–
COC(=O)C1=C(c2ccc3ccccc3c2)C[C@@H]2CC[C@H]1N2C(=O)NCCO,inactive,–
COc1ccc(CC(=O)N2C[C@@H]3CC[C@H](C2)N(CC2CCC2)C3)c(OC)c1,inactive,–
CN(C)C(=O)Oc1ccc2c(=O)c(-c3ccc(Br)cc3)c(C(F)(F)F)oc2c1,inactive,–
C#C[C@H]1CN2CC[C@H]1C[C@@H]2COC(=O)Nc1cc(OC)cc(OC)c1,50.1 µM (active),–
O=C1CC2CCN(Cc3cccnc3)CC2CCN1 (stereo not given),–,6.21% [at 12.5 µM] (inactive)
COc1ccc(-c2cc([C@H]3CN4CC[C@H]3C[C@@H]4COC(=O)NC(C)C)nc(C)n2)cc1,inactive,–
CC(=O)NCC1=C(c2ccc3ccccc3c2)C[C@@H]2CC[C@H]1N2Cc1ccco1,28.2 µM (active),–
COc1ccccc1-c1ccc(N2CC3CC(C2)c2cccc(=O)n2C3)nn1 (stereo not given),inactive,–

Compound,Potency,"activity change, negative = inhibition"
CC(C)(C)c1nc(CN2CCC3(CC2)C(=O)Nc2ccccc23)no1,inactive,–
c1ccc2sc(N3CCNCC3)nc2c1,inactive,–
Cc1ccc(-n2c(/C=C/c3cccc(C(F)(F)F)c3)nc3ccccc3c2=O)cc1,inactive,–
COc1cc2c(cc1Oc1cccc(N(C)C)c1)NC(=O)C21CCN(CCC(C)C)CC1,inactive,–
C#C[C@H]1CN2CC[C@H]1C[C@@H]2CNC(=O)C1CC1,inactive,–
c1cncc(CNC2=NCCC2)c1,inactive,–
CC1CNCCN1c1ccc(Cl)cc1 (stereo not given),inactive,–
Cc1nc(C)c(C(=O)N2[C@H]3CC[C@@H]2c2cnc(-c4ccccc4)nc2C3)s1,inactive,–
Cc1cc(C)c2[nH]c(C(=O)N3CCC(C#N)(c4ccccc4)CC3)c(C)c2c1,inactive,–
C[S+](=O)([O-])N1CCC2(CC1)CC(c1cccnc1)=NO2,–,5.92% [at 6.33 µM] (inactive)
Cc1nn(Cc2ccccc2Cl)c(Cl)c1C(=O)OC(C(=O)NC(N)=O)C(C)C (stereo not given),inactive,–
COc1ccccc1-c1cc([C@H]2CN3CC[C@H]2C[C@@H]3CNCc2cccc(C#N)c2)n(C)n1,inactive,–
CCOC(=O)c1c(C)n(Cc2ccccc2Cl)c2ccc(O)cc12,20 µM (active),–
COC(=O)c1ccc(NC(=O)N2[C@H]3CC[C@@H]2c2cnc(-c4ccc(F)cc4)nc2C3)cc1,inactive,–
COc1cccc(Nc2cc3c(cn2)CN(C)CCN3C)c1,inactive,–
C=CCN1C(=O)NC(=O)/C(=C/c2ccc(OCC(=O)Nc3ccc(C)cc3)cc2)C1=O,39.8 µM (active),–
Cc1nc(-c2ccc(N(C)C)cc2)cc([C@H]2CN3CC[C@H]2C[C@@H]3CNC(=O)C2CCC2)n1,inactive,–
COc1nc2c(cc1CNC(=O)C1C(C)(C)C1(C)C)C(=O)N(C1CCCC1)C2,inactive,–
Cc1noc(C(C)N2CCN(C(=O)Cc3ccccc3)CC2)n1 (stereo not given),inactive,–
CCOCCc1c(O)[nH]c(=S)[nH]c1=O,14.1 µM (active),–
Cc1ccc2c(n1)N(C)[C@H](CO)CCN(C1CCCC1)C2,inactive,–
c1ccc2sc(SNC3CCCCC3)nc2c1,28.2 µM (active),–
